The list is not random: actives were taken first. Their share in the collection is about 1.7%.
p53ts 32C tox = kills p53ts cells at the permissive temperature; H1299-p53A138V at 32C, ATP luminescence viability, 24 h; 130,000 tested, 0.93% active; AID 924; Potency, µM (top dose mostly 46.1 µM), for the others: top-dose activity change, negative = cytotoxicity, most hits filed as cytotoxic;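 also: 0% = DMSO and -100% = full killing by reference compound; nearly all actives have a fitted effect of over 55% in size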
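ATP-content luminescence (ATPlite) read-out after 24 h compound exposure at 32C in H1299-p53A138V cells (600/well). Tested up to 46 uM. Normalized to DMSO (0%) and 100 uM tamoxifen (100% killing); Hill-fit AC50.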
Imprint erasure = genomic imprint erasure induction; Potency, µM (doses to about 60.7 µM), for the others: top-dose activity change, positive = activation, most hits filed as activators; AID 1948; mouse ES Peg3-LacZ reporter, beta-gal luminescence, 40 h; 110,000 tested, 0.02% active
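Each well holds 300 Peg3LacZ-Neo (maternal) female ES cells incubated 40 h at 37C, 5% CO2. LacZ is measured by BetaGlo luminescence, with AC50 and maximum efficacy derived from dose-response curves.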
p53ts 39C tox = kills p53ts cells at the nonpermissive temperature. 130,000 tested, 1.5% active. H1299-p53A138V viability at 39C, ATP luminescence, 24 h. Potency, µM (doses to about 46.1 µM), for inactives: at the top dose activity change, negative = cell killing, actives largely listed as cytotoxic. AID 902; also: % is scaled to controls: 0 for no effect and ±100 for the full control effect; nearly all actives have a fitted effect of over 55% in size
IkB sig inh = IkB pathway inhibition in ABC-DLBCL cells; ABC-DLBCL IkBa-CBG/CBR dual luciferase ratio, 4 h; response scale: scaled: untreated 0%, proteasome inhibitor 100%; Potency, µM (top dose mostly 57.1 µM), inactives show top-dose IkBa stabilization activation; 110,000 tested, 0.04% active; AID 445; active = well fitted curve in the direction sought with a large enough effect in the signal ratio, not every such curve was filed as active; inconclusive = small, poorly fitted or top-dose-only effect, or a change in a side signal; the % refers to the signal ratio;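 also: the direction sought is a rising ratio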
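Curves were fitted separately to fusion (green), unfused (red) and ratio luminescence, then classed by r2, magnitude and activity. Cells: OCI-Ly3, 4 h compound plus doxycycline at 37C; 10 uM MG-132 defined full response.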
The depositor's hits bear a star; ? = inconclusive; . = no result given; [ ] = dose if it differs, or a comment. Unless noted, calls follow the shape of the dose curve; as a rule, active = well fitted curve in the direction sought with a large enough effect; inconclusive = small, poorly fitted or top-dose-only effect, or another doubt; inactive = no such curve, though single readings can be large; an effect the other way counts as inactive or inconclusive. Potency is read from the fitted curve at half-maximal effect.

SMILES | p53ts 32C tox | Imprint erasure | p53ts 39C tox | IkB sig inh
O=C(NC1CCCCC1)c1ccc(CSc2nc3cccnc3n2Cc2ccccc2F)cc1 | -14% | . | . | .
COc1cccc(NC(CNS(=O)(=O)c2ccc(C)cc2)c2ccccc2)c1 (centres undefined) | 11% | -6%[10.9 µM] | ? | ?
COC(=O)c1ccc(C#CC(NP(=O)(c2ccccc2)c2ccccc2)c2ccccc2)cc1 (centres undefined) | -28% | -16% | -14% | .
Clc1ccccc1-c1nc(-c2cccnc2)no1 | 10µM* | -71% | 13µM* | 2%
COc1ccccc1Nc1c2c(nc3ccc(NC(=O)/C=C/c4cccc(OC)c4OC)cc13)CCCC2 | -6% | -33%[10.9 µM] | -25% | ?
Cc1cccc(C(=O)O)c1C[C@H]1NCC[C@H]2c3ccccc3N[C@@H]12 | 4%[9.22 µM] | -9%[10.9 µM] | 9%[9.22 µM] | 0%[11.4 µM]
CC(C)c1ccc(OC(=O)c2cc(-c3ccc(Cl)cc3)on2)cc1 | 4% | 12%[10.9 µM] | 12% | -1%
Cc1cccc(N2CCN(C(=O)C3CCN(C(=O)c4cc5sccc5n4C)CC3)CC2C)c1 (centres undefined) | -11% | 23%[10.9 µM] | 13µM* | ?
CSc1nn(Cc2cccc(Cl)c2)c(N(C(C)=O)C(C)=O)c1S(=O)(=O)c1ccccc1 | 9% | 13%[10.9 µM] | 20µM* | -8%
COc1ccccc1-c1cc(C(F)(F)F)nc(S(=O)(=O)CCCC(=O)Nc2ccc(F)c(Cl)c2)n1 | ? | -21%[10.9 µM] | ? | ?
Clc1ccc(-c2nnc(SCc3ccon3)o2)c(Cl)c1 | 10µM* | -70% | 10µM* | -1%
C1CCCC1 | 8%[1.84 µM] | -1% | 4% | -1%
Fc1ccc(-c2cn3cc(Cc4ccccc4Cl)sc3n2)cc1 | 7.9µM* | 26%[10.9 µM] | 5µM* | ?
O=c1cc(-c2ccccc2)nc2cc(-c3ccc(F)cc3)[nH]n12 | -20% | -37%[10.9 µM] | 10µM* | ?
COc1ccc(CNC(=O)c2nc(S(=O)(=O)Cc3ccccc3)ncc2Cl)cc1 | 20µM* | -24%[10.9 µM] | 5µM* | ?
CC1(C)CC(=O)c2sc(NC(=O)c3cccs3)nc2C1 | 1.6µM* | . | 1.6µM* | .
O=S(=O)(c1cccc2c(Cl)cccc12)N1CCCNCC1 | -3% | -16% | 16µM* | ?
COc1ccc(N2CCN(C(=O)C(C)n3nc(C)c4sc5ccccc5c4c3=O)CC2)cc1 (centres undefined) | 10µM* | -31%[10.9 µM] | 10µM* | -5%
CC(C)CC(=O)Nc1c(C(=O)N2CCN(c3ccccc3)CC2)oc2ccccc12 | -10% | 13%[10.9 µM] | 17% | ?
CCc1ccc(OCC(=O)Nc2ccc(Cl)c(-c3nc4cc(C)cc(C)c4o3)c2)cc1 | 3% | -10%[10.9 µM] | -16% | -1%
CCc1ccc(CNC(=O)c2cc(-c3ccc(Cl)s3)nc3ccccc23)cc1 | -1% | 1%[10.9 µM] | 13% | 0%
CCCCN(CC)C(=O)Nc1ccc2c(c1)N(C)C(=O)c1ccccc1S2 | 0% | -11%[10.9 µM] | 25µM* | ?
C=CCn1c(C)cc(C(=O)COc2ncnc3sccc23)c1C | ? | -21% | 7.9µM* | 0%
COc1cc(NS(=O)(=O)c2ccc(NC(=O)c3ccc(Cl)cc3Cl)cc2)nc(OC)n1 | 2% | -6%[10.9 µM] | 1% | 2%
Cc1nc2ccc(NC(=O)Cc3cccs3)cc2s1 | 16µM* | -41% | 10µM* | 3%
SMILES | p53ts 32C tox | Imprint erasure | p53ts 39C tox | IkB sig inh
Cc1ccc2nc3sc(C(=O)N4CCOCC4)c(N)c3cc2c1 | 6.3µM* | -34% | 6.3µM* | ?
Br/C(=N\Nc1nn[nH]n1)c1ccncc1 | -3%[9.22 µM] | -6%[10.9 µM] | 8%[9.22 µM] | -3%[11.4 µM]
Fc1ccccc1Cc1cn2cc(-c3ccc(Cl)cc3)nc2s1 | ? | 7%[10.9 µM] | 10µM* | ?
CCOc1ccccc1NC(=O)CSc1ccc2nc(-c3ccccc3)cn2n1 | -2% | -16%[10.9 µM] | -27% | -1%
CCCSc1nc(-c2ccc(OC)cc2)cc(-c2ccccc2OC)c1C#N | 11% | -14%[10.9 µM] | 13% | 5%
Cc1ccc(-n2ncc3c(=O)n(Cc4cccc(Cl)c4)cnc32)cc1C | -4% | 5%[10.9 µM] | -8% | 0%
CSc1ccc(/C=C/c2nc3ccccc3n2S(=O)(=O)c2cccc(Cl)c2)cc1 | 3.2µM* | -25%[10.9 µM] | 4µM* | ?
Cc1nnc(NC(=O)c2sc3ccccc3c2Cl)s1 | 1.3µM* | -52% | 0.63µM* | ?
CCOc1ccc(NC(=O)CSc2oc(-c3cccs3)nc2S(=O)(=O)c2ccc(Cl)cc2)cc1 | -23% | -27%[10.9 µM] | 13µM* | ?
CC1=NN(c2ccccc2)C(=O)[C@@H]1N=Nc1ccc(S(N)(=O)=O)cc1 | 8%[9.22 µM] | -5%[10.9 µM] | 18%[9.22 µM] | 0%[11.4 µM]
O=S(=O)(c1ccccc1)c1nc(-c2cccs2)oc1SCc1ccc(F)cc1 | -8% | -8%[10.9 µM] | 10% | -5%
COc1ccc(-c2cn3nc(SCC(=O)Nc4cccc(C)c4C)ccc3n2)cc1 | -15% | -11%[10.9 µM] | 16µM* | 1%
CCS(=O)(=O)c1ncc(Cl)c(C(=O)NCc2ccccc2)n1 | ? | -40%[10.9 µM] | 13µM* | ?
COc1ccccc1CNc1ncnc2ccc(-c3ccc(C(=O)N(C)C)cc3)cc12 | 14% | -11% | -6% | -3%[11.4 µM]
CC(C)c1ccc(NC(=O)c2ccc3c(c2)CCCN3S(C)(=O)=O)cc1 | 13µM* | -16%[10.9 µM] | -28% | 1%
COc1cccc(-c2cc(C(=O)N3CCCCCC3)no2)c1 | 13µM* | -65% | 10µM* | ?
CCC(=O)/C=C/C1C(C)=CCCC1(C)C (centres undefined) | 3%[1.84 µM] | -3% | 11% | 2%
O=C(Nc1nnc(-c2ccccc2Cl)o1)c1ccco1 | 13µM* | -29% | 10µM* | ?
Cc1cc(C)cc(NC(=O)CSc2oc(-c3ccccc3)nc2S(=O)(=O)c2ccccc2)c1 | -17% | -15%[10.9 µM] | ? | ?
Cn1ccc2cc(NC(=O)Nc3cccnc3)ccc21 | ? | -24% | 16µM* | 0%
CS(=O)(=O)c1ccc(CNC(=O)[C@H]2C[C@@H]2[C@H](NP(=O)(c2ccccc2)c2ccccc2)c2ccccc2)cc1 | 6% | -15% | 5% | .
COc1ccc(C(C)=O)cc1COC(=O)c1c(C)noc1C | -2% | -13% | -12% | 2%
Cc1nn(-c2ccc(C(=O)O)cc2)c(N)c1-c1ccccc1 | 7.9µM* | -61% | 10µM* | ?
COc1ccc(C(=O)NCCCn2ccnc2)cc1 | 5% | -5% | 0% | 0%
CC(C)C(=O)Nc1cccc(-c2cn3ccsc3n2)c1 | ? | 6% | -3% | 3%
CCOC(=O)c1c(NC(=O)COc2cccc(C(F)(F)F)c2)sc2c1CCCCC2 | 5% | -7%[10.9 µM] | 8% | 4%
CC1CCN(c2nc(-c3ccc(C(C)(C)C)cc3)nc3ccccc23)CC1 | 16µM* | -16%[10.9 µM] | 10µM* | -1%
